HT1080 IDH1KD tx – qHTS for induction of synthetic lethality in tumor cells producing 2HG: qHTS for the HT-1080-IDH1KD cell line | Potency, µM (series often up to 46.1 µM), without a hit: at the top dose activity, negative = toxicity, usual class: cytotoxic | HT-1080 IDH1 knockdown viability, ATP luminescence, 48 h | actives 2% (n = 360,000) | AID 686971, 2013;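 further: 0% = DMSO wells and -100% = cell-free medium wells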
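IDH1KD HT-1080 cells, 750/well, RPMI + 5% FBS; compound pinned after 2 h settling; 48 h, 37 °C; CellTiter-Glo luminescence; % activity normalised to DMSO and no-cell wells; curves fitted, classed by r2 and efficacy.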
KB-3-1 tox – qHTS assay for MDR1-selective chemotherapeutics: Primary screen using the parental adenocarcinoma cell KB-3-1. KB-3-1 viability, CellTiter-Glo ATP luminescence, 72 h. Potency, µM (doses to about 46.1 µM), hits mostly cytotoxic. actives 1.4% (n = 400,000). AID 1347075, 2019; further: on the % scale 0 is the no-effect control and ±100 the full control effect; nearly all actives have a fitted effect of over 60% in size
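Viability of parental KB-3-1 cells, measured by CellTiter-Glo luminescence, followed a 72 h incubation at 37 °C with pinned compounds in phenol-red-free DMEM containing 10% FBS.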
HT1080NT lethal – qHTS for induction of synthetic lethality in tumor cells producing 2HG: qHTS for the HT-1080-NT fibrosarcoma cell line; Potency, µM (top dose mostly 46.1 µM), for the others: top-dose activity, negative = less viability, actives largely listed as cytotoxic; actives 1.6% (n = 360,000); HT-1080-NT fibrosarcoma viability, CellTiter-Glo ATP luminescence, 48 h;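 further: NT is the 2HG producing partner of a matched IDH1 knockdown line; 0% = DMSO-treated cells and -100% = media-only wells without cells; nearly all actives have a fitted effect of over 55% in size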
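Luminescent CellTiter-Glo readout after 48 hours of compound exposure at 37 degrees C defined viability of HT-1080-NT cells. Activity was normalized to DMSO wells and cell-free media wells; concentration-response curves were fitted and assigned curve classes.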
KB-V1 MDR tox – qHTS assay for MDR1-selective chemotherapeutics: Primary screen using the drug-selected MDR subline cells KB-V1; KB-V1 MDR cells viability, CellTiter-Glo, 72 h; Potency, µM (series often up to 46.1 µM), hits mostly cytotoxic; actives 3.4% (n = 400,000); further: on the % scale 0 is the no-effect control and ±100 the full control effect; nearly all actives have a fitted effect of over 60% in size
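In this primary screen, KB-V1 cells overexpressing P-gp are incubated with library compounds (lowest to highest concentration) for 72 h at 37 degrees C before a luminescent ATP viability read.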
HepG2 tox – qHTS for Inhibitors of TGF-b: Cytotox Counterscreen; AID 588856, 2011; HepG2 CAGA-GFP viability, ATP luminescence, 18 h; Potency, µM (series often up to 46.1 µM), for inactives: at the top dose activity change, negative = cytotoxicity, most hits filed as cytotoxic; actives 0.76% (n = 410,000)
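HepG2 CAGA-GFP cells (1000/well, DMEM with 1% FBS) received compound, then TGF-beta at 500 pg/mL final, and were incubated 18 hours at 37 degrees C. Viability was read by CellTiter-Glo luminescence. Media-only wells were set as complete cell-killing and DMSO as no toxicity.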
TGFb SMAD3 inh – qHTS for Inhibitors of TGF-b | HepG2 CAGA-GFP TGF-b/SMAD3 reporter, GFP fluorescence, 18 h; TGF-beta stimulated, 500 pg/mL final | Potency, µM (doses to about 46.1 µM), inactives show at the top dose activity, negative = inhibition, usual class: inhibitors | actives 1.2% (n = 410,000) | AID 588855, 2011; further: on the % scale 0 is the no-effect control and ±100 the full control effect; nearly all actives have a fitted effect of over 65% in size
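HEPG2 CAGA-GFP reporter cells (1000/well, DMEM with 1% FBS) received compounds, then recombinant TGF-beta at 500 pg/mL final for 18 hours at 37 degrees C. Per-cell GFP summed per well was normalised to unstimulated and stimulated DMSO controls before curve fitting.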
The depositor's hits bear a star; i = inactive; ? = inconclusive; · = no result given; [ ] = another dose, or the depositor's remark. Compounds with a hit are over-represented: about 6.6% of the library has one in this group of screens. The call rests on the fitted dose curve; in most records, active means well fitted curve in the direction sought with a large enough effect; inconclusive means small, poorly fitted or top-dose-only effect, or another doubt; inactive means no such curve, though single readings can be large; an effect the other way counts as inactive or inconclusive. Potency means the concentration at half of the fitted maximal effect.

SMILES	HT1080 IDH1KD tx	KB-3-1 tox	HT1080NT lethal	KB-V1 MDR tox	HepG2 tox	TGFb SMAD3 inh
Cc1nc(N)ncc1-c1ccc2c(c1)OCO2	2%	?	5%	12µM*	-7%	-18%
COc1ccc2[nH]c(=O)c(CN(Cc3ccco3)C(=O)c3ccccc3)cc2c1	-23%	?	?	i	0%	?
CCOc1ccc(C(=O)N(CN2CCCC2=O)c2ccc(C)cc2)cc1	-1%	i	-4%	4.6µM*	-13%	1%
O=C(Cc1ccccc1)N/N=C/c1ccc([N+](=O)[O-])s1	?	?	?	15µM*	-79%	?
Cc1nc(S(=O)(=O)N2CCN(c3cccc(Cl)c3)CC2)cn1C	·	i	·	i	-23%	6%
O=C(Cc1csc(Nc2nc(=S)[nH]c3ccccc23)n1)N1CCN(c2cccc(Cl)c2)CC1	-17%	23µM*	?	18µM*	-22%	4%
O=C(Nc1ccc2c(c1)OCCO2)c1ccc(Br)s1	-1%	18µM*	-5%	13µM*	-20%	-8%
COc1ccc(-c2nc(CN3CCCCC3c3nccn3C)c(C)o2)c(C)c1C (centres undefined)	?	i	?	i	-62%	20µM*
O=[N+]([O-])c1ccccc1-c1ccc(C(=S)N2CCCC2)o1	-10%	i	1%	i	-21%	?
CCC(=O)NC1=C(Cl)C(=O)C(NC(=O)CC)=C(Cl)C1=O	18µM*	i	?	i	-142%	?
O=C(Nc1cccnc1)c1cccc(S(=O)(=O)N2CCc3ccccc32)c1	-25%	?	-12%	10µM*	-6%	-20%
COc1ccccc1N(CC(O)COc1ccccc1)S(=O)(=O)c1ccccc1 (centres undefined)	9%	i	8%	13µM*	-3%	-10%
CC(C)CCNC(=O)CN1C(=O)c2cccnc2Oc2ccccc21	·	·	·	·	-2%	·
COc1cc2c(cc1OC)CN(S(=O)(=O)c1cccs1)CC2	-1%	i	13%	18µM*	3%	?
Cc1nc2ccc(NC(=S)N3CCN(c4ccccn4)CC3)cc2nc1C	-3%	i	0%	i	6%	?
Nc1nc(N)c2snnc2n1	·	?	·	?	-9%	-17%
Cc1ccc(-c2[nH]ncc2/C=N/n2c(COc3ccccc3C)nc3ccccc3c2=O)cc1	?	?	?	?	5.6µM*	13µM*
CCC1(C)Cc2ccccc2-c2nc(-c3ccccc3)oc(=O)c21 (centres undefined)	12%	?	11%	16µM*	9%	-17%
O=S(=O)(Nc1c(S(=O)(=O)c2ccccc2)c2nc3ccccc3nc2n1C1CCCCC1)c1ccccc1	16µM*	i	?	i	-27%	?
Cc1cccc2sc(NNC(=O)c3cc(-c4cccs4)nc4ccccc34)nc12	21µM*	?	?	?	-41%	?
C=CCNC(=S)N/N=C(\C)c1cc(OC)c(OC)c(OC)c1	-8%	i	-8%	15µM*	-30%	?
CN(C)/C=N/c1nc2nccc(-c3ccc(F)cc3)n2n1	21%	i	23%	i	0%	25%
COc1ccccc1NS(=O)(=O)c1cc(C(=O)N2CC(C)CC(C)C2)ccc1C (centres undefined)	-13%	i	-7%	2.3µM*	4%	3%
CN1c2ccccc2C(O)=C(C(=S)Nc2ccc(F)c(Cl)c2)S1(=O)=O	-27%	16µM*	?	16µM*	-54%	?
COc1ccc2c(c1)C(C)=CC(C)(C)N2S(=O)(=O)c1ccc(Br)cc1	2.3µM*	4.1µM*	3.3µM*	3.3µM*	-17%	?
SMILES	HT1080 IDH1KD tx	KB-3-1 tox	HT1080NT lethal	KB-V1 MDR tox	HepG2 tox	TGFb SMAD3 inh
Cc1cc(C(=O)N/N=C/c2c(C)[nH]n(-c3ccccc3)c2=O)n[nH]1	-23%	i	-26%	i	-15%	28%
Cn1c(C(=O)NCc2cccc(F)c2)cc2cc(S(=O)(=O)N3CCCCC3)ccc21	·	·	·	·	-1%	?
CN(C)c1ccc(C(=C2C=CC(=[N+](C)C)C=C2)c2c(O)c(S(=O)(=O)[O-])cc3cc(S(=O)(=O)O)ccc23)cc1	·	?	·	i	-4%	-7%
c1ccc2c(c1)sc[n+]2CCC1CCCCC1	·	i	·	i	-81%	?
CC1=C(/C=N/Nc2ccc([N+](=O)[O-])cc2[N+](=O)[O-])C(C)(C)CCC1	-9%	16µM*	0%	?	1%	59%
COc1ccc(S(=O)(=O)NC(=O)C2(C)CCN2C(=O)Cc2ccc(C(C)(C)C)cc2)cc1 (centres undefined)	2%	i	11%	i	5%	2%
Cc1ccnc(NC(=O)c2c(-c3ccccc3Cl)noc2C)c1	3%	i	9%	?	-15%	-5%
CCCCNC(=O)CSc1nc2n[nH]c(C)c2c(=N)n1-c1ccccc1CC	·	·	·	·	-3%	0%
COc1ccc2c(c1)c(N1CCCC1=O)c(C(=O)Nc1cc(C)c(Cl)cc1OC)n2C	·	?	·	i	5%	8%
COc1ccc(OC)c(CNS(=O)(=O)c2c(C(=O)N3CCCCCC3)c(C)n(C)c2C)c1	·	i	·	i	-8%	8%
CNC(=O)c1c(NC(=O)C2=COCCO2)sc2c1CCN(C(=O)OC)C2	0%	i	-2%	i	5%	-6%
CC(C)CC(=O)NC(NC(=S)Nc1sc2c(c1C#N)CCCC2)C(Cl)(Cl)Cl (centres undefined)	?	?	?	i	-42%	16µM*
CCOC(=O)/C=C/C(=O)Nc1ccc(S(=O)(=O)N(C)c2ccccc2)cc1	21µM*	i	?	i	-3%	?
Cc1cc(Cl)c(OCCOCCN2CCCC(C)C2)c(Br)c1 (centres undefined)	?	i	18µM*	?	-7%	-9%
C=CCC(Nc1ccccc1)C12C=CC(O1)C(C(=O)OC)=C2C(=O)OC (centres undefined)	?	18µM*	?	?	14µM*	?
